Results from PubChem BioAssay AID504327 (National Center for Advancing Translational Sciences (NCATS), 2011).
Several values for one entry are separate records, joined by “and”; a condition that tells them apart may be missing. Equal values may be shown once. Screen size: about 390,000 compounds; about 820 (0.21%) were called active. Not shown: some 3% with an inconclusive outcome. The call rests on the fitted dose curve; in most records, active means well fitted inhibition curve with a large enough effect; inconclusive means small, poorly fitted or top-dose-only effect, or another doubt; inactive means no such curve, though single readings can be large or run the other way. The list comes from a sample in which actives are over-represented; it also holds similar structures and randomly drawn compounds. Some compounds were tested as several samples or in several runs, with calls that do not always agree. Non-standard residues stand in square brackets, D forms with d. Residues, ends and D or L forms follow the SMILES beside them. Groups on a side chain read outwards from the residue. *: point of attachment. X1 = CCC(C)C(N)C1=NC(C(=O)*)CS1; Orn = NCCC[CH](N)C(=O)O

Target: Histone acetyltransferase KAT2A (Homo sapiens) (UniProt Q92830)
Assay: qHTS Assay for Inhibitors of GCN5L2
Details: GCN5L2 HAT assay, ThioGlo1 CoA-SH fluorescence; series mostly up to 58.9 µM
From the text: Histone acetyltransferase (HAT) enzymes transfer a […] group from acetyl-coenzyme A to the epsilon-amino group of conserved lysine residues of N-terminal histone tails. Acetylation results in charge neutralization of this positively charged amino acid, decreasing interactions with the […] backbone and making the DNA more accessible for transcription. HATs have been recognized as an emerging drug target for treatment of cancer, diabetes, asthma, chronic obstructive pulmonary disease, cardiac disease, and viral infection. Protein identified with HAT activity include the […] like 2 (GCN5L2, a.ka. Histone acetyltransferase KAT2A) which acetylates histone H3 at Lys9, 14, 18, 13, and to lesser extent histones H4 and H2B. This activates transcription of the gene by modulating chromatin structure and installing the acetyllysine recognition mark for bromodomain-containing coactivator proteins.
A quantitative high throughput screen was developed to identify small molecule inhibitors. The assay is based on the principle that it measures formation of reduced CoA with the pro-fluorescent maleimide derivative ThioGlo1 that becomes fluorescent upon reaction with the free thiol of CoA.
A large number of artifacts are expected in this primary screen, compounded by the assay format (fluorescent artifacts) and by the high top concentration tested for each substance. This BioAssay data deposition should be used with caution, and counterscreen and secondary assay validation is essential since very few actives from the primary screen are expected to be true inhibitors of GCN5L2.
[2] Yasgar, et al. Compound Management for Quantitative High-Throughput Screening. JALA. 2008 Apr;13(2):79-89.
[3] Inglese, et al. Quantitative high-throughput screening: a titration-based approach that efficiently identifies biological activities in large chemical libraries. Proc Natl Acad Sci. 1;103(31):11473-8. 2006. PMID: 16864780
NIH Molecular Libraries Probe Production Network [MLPCN]
NIH Chemical Genomics Center [NCGC]
Structural Genomics Consortium (SGC)
To each well of a 1,536w plate, 3ul of GCN5L2 (final concentration 20nM, in 50mM HEPES, 0.1mM EDTA (pH 7.5), 0.01% Tween-20 buffer) are added using a Kalypsys dispenser. Only buffer is added to some wells as a control. A Kalypsys pin-tool transferred 23nl of library compound solution in DMSO to each well, as well as the control inhibit garcinol. . Following a 15 min incubation of enzyme with compounds at room temperature, 1ul mixture of ThioGlo1 (50uM final), H3(1-25) peptide (75uM final), and Acetyl-CoA (70uM final) is added. Plates are read immediately on the ViewLux (PerkinElmer) (Ex340nm/Em540nm) for a 0 min read, incubated for 20 min at room temperature, and read again on the ViewLux with the same settings. The initial read was carried out to identify compounds that are potentially fluorescent.
On the % scale 0 is the no-effect control and ±100 the full control effect; potency means the concentration at half of the fitted maximal effect.

Histone acetyltransferase KAT2A (Homo sapiens), sequence (Q92830 whole entry, looked up): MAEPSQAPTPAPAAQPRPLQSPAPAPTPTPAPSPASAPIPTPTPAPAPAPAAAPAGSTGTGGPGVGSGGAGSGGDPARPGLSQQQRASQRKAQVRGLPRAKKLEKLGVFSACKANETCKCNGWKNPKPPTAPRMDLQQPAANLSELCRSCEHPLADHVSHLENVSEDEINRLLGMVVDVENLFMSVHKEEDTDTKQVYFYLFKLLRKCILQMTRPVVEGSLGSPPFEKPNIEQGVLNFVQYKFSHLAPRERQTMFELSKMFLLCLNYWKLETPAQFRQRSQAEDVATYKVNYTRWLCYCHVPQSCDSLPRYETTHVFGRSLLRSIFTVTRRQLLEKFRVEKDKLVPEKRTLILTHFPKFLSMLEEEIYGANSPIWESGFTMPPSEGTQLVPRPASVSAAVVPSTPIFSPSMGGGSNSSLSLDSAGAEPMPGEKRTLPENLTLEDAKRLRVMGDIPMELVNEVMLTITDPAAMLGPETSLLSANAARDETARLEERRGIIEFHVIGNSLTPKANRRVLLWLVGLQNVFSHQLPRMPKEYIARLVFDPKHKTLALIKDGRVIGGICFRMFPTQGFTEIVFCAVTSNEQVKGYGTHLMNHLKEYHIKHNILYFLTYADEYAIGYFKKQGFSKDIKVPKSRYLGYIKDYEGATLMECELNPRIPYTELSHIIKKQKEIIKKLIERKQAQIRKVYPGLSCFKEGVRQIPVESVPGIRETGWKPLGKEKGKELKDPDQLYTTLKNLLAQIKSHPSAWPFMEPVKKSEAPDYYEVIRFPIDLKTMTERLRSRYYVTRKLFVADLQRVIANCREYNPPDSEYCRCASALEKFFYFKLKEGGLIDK

Potency, inactive:
C=C1O[C@@](CO)(n2cnc3c(N)ncnc32)[C@H](O)[C@@H]1O
C=C(C)C1CC=C(C)C(O)C1 (stereo unspecified)
Cc1ccc(S(=O)(=O)N2CCN(C(=O)c3ccccc3-c3nc4ccccc4s3)CC2)c(C)c1
CNc1ncnc2ccc(-c3cccc(NS(C)(=O)=O)c3)cc12
O=Cc1c(N2CCN(c3cccc(Cl)c3)CC2)nc2ccccn2c1=O
O=c1c(CCc2ccccc2)nc2cnc(N3CCNCC3)nc2n1Cc1cccs1
COCCn1c(=O)c(CCc2ccccc2)nc2cncnc21
Cc1ccccc1CSCCNC(=O)c1ccc(Cl)c(S(=O)(=O)N2CCOCC2)c1
CCCCC/C=C\C/C=C\CCCCCCCCCC(=O)O
COc1ccc(CC(N)C(=O)NC2C(O)[C@H](n3cnc4c(N(C)C)ncnc43)O[C@@H]2CO)cc1 (stereo partly specified)
COc1cccc(Cn2c(=O)cnc3cncnc32)c1
O=C1OC(C(O)CO)C(O)=C1O (stereo unspecified)
C[C@@H]1C[C@H]2[C@@H]3C[C@H](F)C4=CC(=O)C=C[C@@]4(C)[C@]3(F)[C@H](O)C[C@]2(C)[C@@]1(O)C(=O)CO
COc1ccccc1N1CCN(C[C@@H]2CN3C(=O)N(C)c4ccccc4C3=N2)CC1
CC1(C)OC2CC3C4CCC5=CC(=O)CCC5(C)C4(F)C(O)CC3(C)[C@]2(C(=O)CCl)O1 (stereo partly specified)
Cc1cc2nn(-c3ccc(Cl)cc3)nc2cc1NC(=O)C(C)C
COc1ccc(CNc2ncncc2-c2ccccc2OC)c(OC)c1
Cc1cc2oc(=O)cc(-c3ccccc3)c2c(C)c1/C=C/c1ccc(F)cc1
CCOC(=O)C1=C(C)Nc2sc(C(=O)c3ccc(Br)cc3)c(N)c2C1c1ccc(C(=O)OC)cc1 (stereo unspecified)
C[C@@H]1C(c2ccc(F)cc2)=NN(c2ccc(Br)cc2)[C@H]1C(=O)N1CCOC1=O
CC1(C)O[C@@H]2C[C@@H]3[C@H]4C[C@@H](F)C5=CC(=O)C=C[C@]5(C)[C@@]4(F)[C@@H](O)C[C@]3(C)[C@]2(C(=O)CO)O1
O=C(c1ccncc1)N1CCC2(CCN(Cc3cc(C(F)(F)F)cc(C(F)(F)F)c3)CC2)CC1
Cc1ccc(C)c(NC(=O)COC(=O)Cn2c(C)csc2=O)c1
CCCCCCn1nnc2sc(-c3ccccc3)cc2c1=O
CC(C)NC(=O)N1CC[C@@]2(CCCN(C(=O)c3ccco3)C2)C1
CC(=O)CC(c1ccccc1)C1C(=O)Oc2ccccc2C1=O (stereo unspecified)
O=C(Nc1ccc(O)cc1)c1ccccc1O
c1ccc2c(Nc3ccncc3)nc(-c3ccoc3)nc2c1
CC(C)(O/N=C(\C(=O)N[C@@H]1C(=O)N2C(C(=O)[O-])=C(C[n+]3ccccc3)CS[C@@H]12)c1csc(N)n1)C(=O)O
CC(C)[C@@H]1NC(=O)[C@H](Cc2ccccc2)NC(=O)[C@@H](CC(=O)O)NC(=O)CNC(=O)[C@H](CCCNC(=N)N)NC1=O
COc1cccc(-c2cc(NCCc3c[nH]c4ccc(OC)cc34)ncn2)c1
O=C1NS(=O)(=O)c2ccccc21
NC(=O)C(=O)N/N=C/c1ccc([N+](=O)[O-])o1
COc1c2c(cc3occ(-c4ccc5c(c4)OCO5)c(=O)c13)OC(C)(C)C=C2
C[C@@H]1O[C@@H](OC[C@H]2O[C@@H](Oc3cc(O)c4c(c3)O[C@H](c3ccc(O)c(O)c3)CC4=O)[C@H](O)[C@@H](O)[C@@H]2O)[C@H](O)[C@H](O)[C@H]1O
O=C(O)CCC(=O)O
N#Cc1ccc(CN2CCCC3(CCN(C(=O)c4ccco4)CC3)C2)cc1
CCC(C)C(N)C1=NC(C(=O)NC(CC(C)C)C(=O)NC(CCC(=O)O)C(=O)NC(C(=O)NCCCCC2NC(=O)C(CC(N)=O)NC(=O)C(CC(=O)O)NC(=O)C(Cc3cnc[nH]3)NC(=O)C(Cc3ccccc3)NC(=O)C(C(C)CC)NC(=O)C(CCCN)NC2=O)C(C)CC)CS1 (stereo not drawn) (cyclo(DNK([Ile-Glu-Leu-X1])[Orn]IFH); configuration not given here)
NNc1nnc(NN)c2ccccc12
O=C(Nc1cccc(F)c1)N1CC2(CCN(C(=O)c3cnccn3)CC2)C1
COC(=O)CC1C(C)(C)C(OC(C)=O)C2CC3=C4CC(=O)OC(c5ccoc5)[C@]4(C)CCC3[C@@]1(C)C2=O (stereo partly specified)
CCOC(=O)C(Cc1ccc(N)cc1)N1C(=O)c2ccccc2C1=O (stereo unspecified)
Cc1cccn2c(=O)c(C=O)c(Nc3ccc(S(N)(=O)=O)cc3)nc12
CC(CCC(=O)O)C1CCC2C3C(O)C[C@@H]4CC(O)CC[C@@]4(C)C3CC[C@@]12C (stereo partly specified)
Oc1ccc(Cl)c2c1CCC2
CCCCOc1ccc(Cn2c(=O)oc3ccc(C)cc32)cc1OC
COc1ccccc1CCn1c(=O)c(-c2cn(C)c3ccccc23)nc2cncnc21
CC1C(O)CC2C(C(=O)O)=CO[C@@H](O[C@H]3OC(CO)C(O)C(O)C3O)C21 (stereo partly specified)
O=S(O)S(=O)(=O)O
CC(=O)N1CCN(C(=O)c2cc(-c3ccc(Cl)s3)nc3ccccc23)CC1
O=C(c1cnccn1)N1CCC[C@@]2(CCN(Cc3ccncc3)C2)C1
CC(C)=CC1C(C(=O)O)C1(C)C (stereo unspecified)
COC(=O)N1CCC[C@@]2(CCN(C(=O)NC(C)C)C2)C1
O=C(c1csnn1)N1CCC2(CC1)CN(c1ncccn1)C2
COCC(=O)N1CCC2(CCCN(c3ccccc3)C2)CC1
CCNc1ncc2ncc(=O)n(Cc3cccc(OC)c3)c2n1
COc1ccccc1-c1cc(NCc2cccs2)ncn1
COc1cccc(Cn2c(=O)c(-c3cc(F)cc(F)c3)nc3cnc(OC)nc32)c1
CC(=O)NC(=O)c1ccccc1O
CC(C)Cn1c(=O)c2ccccc2n2c(-c3cccc(Cl)c3)nnc12
O=P(O)(O)OC[C@H](O)CO
CC(C)=CCC/C(C)=C/CC/C(C)=C/CC/C(C)=C/CO
CC1CC2C3CCC4=CC(=O)C=C[C@]4(C)[C@@]3(F)[C@@H](O)C[C@]2(C)[C@@]1(O)C(=O)CO (stereo partly specified)
CC(C)c1cnc(NC(=O)Cc2ccccc2)s1
CC1CC[C@@]23CCC4(C)[C@@]5(C)CCC6C(C)(C)C(O)CC[C@@]6(C)C5C=C[C@@]4(OC2=O)C3C1C (stereo partly specified)
C=C1/C(=C\C=C2\CCCC3(C)C2CCC3C(C)/C=C/C(O)C2CC2)CC(O)CC1O (stereo unspecified)
COc1ccc(-c2nc3cnc(OC)nc3n(Cc3ccc(F)cc3)c2=O)cc1
O=C(Nc1ccccc1)N[C@H]1C[C@H](C(=O)O)Nc2cc(Cl)cc(Cl)c21
COc1cccc(Nc2ncc3ncc(=O)n(C4CC4)c3n2)c1
O=c1ccn([C@@H]2O[C@H](COP(=O)(O)OP(=O)(O)OP(=O)(O)O)[C@@H](O)[C@H]2O)c(=O)[nH]1
O=C(O)C(O)[C@@](O)(Cc1ccc(O)cc1)C(=O)O (stereo partly specified)
Cc1nc2cnc(N3CCN(C)CC3)nc2n(C[C@H]2CCCO2)c1=O
Cc1nc2cnc(N3CCN(C)CC3)nc2n(CCC#N)c1=O

Potency, active:
Oc1c(Cl)cc(Cl)c(Cl)c1Cc1c(O)c(Cl)cc(Cl)c1Cl 12.6 µM
O=c1[nH]c(=S)[nH]c2[nH]c(=S)[nH]c12 4.47 µM and 3.55 µM
Cc1ccc(Cl)cc1NC(=O)C(C)n1nnc2sc(-c3ccccc3)cc2c1=O (stereo unspecified) 31.6 µM
CC(=O)N1CCN(C(=O)c2cc(-c3ccc(C)o3)nc3ccccc23)CC1 20 µM
CCCCOC(=O)Cn1c(=O)n(CC(=O)OCCCC)c2cc(C)ccc21 31.6 µM
Cc1ccc(-c2nn(-c3ccccc3)cc2/C=C2\SC(=S)N(CCCCCC(=O)O)C2=O)o1 25.1 µM
Cc1ccccc1CSCCNC(=O)c1ccc(N(C)S(=O)(=O)c2ccccc2)cc1 2.24 µM
N#Cc1cccc(-c2nc3cnc(N4CCNCC4)nc3n(C3CC3)c2=O)c1 28.2 µM
CCc1nc(-c2cc(S(=O)(=O)N3CCN(c4ccc(OC)cc4)CC3)ccc2OC)no1 25.1 µM
CC1C(=O)Nc2ccc(S(=O)(=O)N3CCN(c4ccccc4F)CC3)cc2NC1=O (stereo unspecified) 39.8 µM
O=C(Nc1c(C(=O)N2CCCCC2)cnn1-c1ccccc1)c1ccco1 17.8 µM

Potency, inactive and 12.6 µM (active):
O=C1OCCN1C(=O)[C@H]1[C@H](c2ccc(Cl)cc2)C(c2cccc(Cl)c2)=NN1c1ccc(Br)cc1

Activity change, negative = inhibition, inactive:
CN1CCN2c3ccccc3Cc3ccccc3[C@@H]2C1 -1.21% [at 21.4 µM]
